{"source": "PubChem BioAssay (NCI)", "experiment": "NCI Yeast Anticancer Drug Screen. Data for the sgs1 strain (AID 173);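 also: 0% = growth of vehicle-only control cultures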", "conditions": "S. cerevisiae sgs1 mutant, hits give high values", "description": "Growth inhibition of yeast strains with defined genetic alterations is measured as a screen for potential anti-cancer activity. Selected strains with alterations in DNA damage repair or cell cycle control were exposed to compounds and growth inhibition was measured relative to vehicle treated controls. The strain used in this assay is sgs1", "note": "Compounds without any hit were thinned out: in the full panel of roughly 79,000, 15% have a hit. Unmarked numbers belong to inactive results. Calls of active or inactive are those of the source. Rule as the data show it: active = growth inhibition above about 70%; inactive = the rest."}
{"compound": "O=[N+]([O-])c1cc(S(=O)(=O)Nc2ccccc2)ccc1Nc1ccccc1", "values": [{"measurement": "growth inhibition", "setting": "at 1.2 µM", "value": 0, "unit": "%"}, {"measurement": "growth inhibition", "setting": "at 3.7 µM", "value": -8, "unit": "%"}, {"measurement": "growth inhibition", "setting": "at 11.0 µM", "value": "91% (active)"}, {"measurement": "growth inhibition", "setting": "at 33.0 µM", "value": "91% (active)"}, {"measurement": "growth inhibition", "setting": "at 100.0 µM", "value": "83% (active)"}]}
{"compound": "CS(=O)(=O)SCc1ccc([N+](=O)[O-])cc1", "values": [{"measurement": "growth inhibition", "setting": "at 1.2 µM", "value": -3, "unit": "%"}, {"measurement": "growth inhibition", "setting": "at 3.7 µM", "value": 39, "unit": "%"}, {"measurement": "growth inhibition", "setting": "at 11.0 µM", "value": "97% (active)"}, {"measurement": "growth inhibition", "setting": "at 33.0 µM", "value": "99% (active)"}, {"measurement": "growth inhibition", "setting": "at 100.0 µM", "value": "97% (active)"}]}
{"compound": "Cc1ccc(Sc2ccccc2N)cc1", "values": [{"measurement": "growth inhibition", "setting": "at 1.2 µM", "value": 8, "unit": "%"}, {"measurement": "growth inhibition", "setting": "at 3.7 µM", "value": -2, "unit": "%"}, {"measurement": "growth inhibition", "setting": "at 11.0 µM", "value": -3, "unit": "%"}, {"measurement": "growth inhibition", "setting": "at 33.0 µM", "value": 51, "unit": "%"}, {"measurement": "growth inhibition", "setting": "at 100.0 µM", "value": "98% (active)"}]}
{"compound": "O=c1ccc2ccccc2c2ccccc12", "values": [{"measurement": "growth inhibition", "setting": "at 1.2 µM", "value": -2, "unit": "%"}, {"measurement": "growth inhibition", "setting": "at 3.7 µM", "value": 12, "unit": "%"}, {"measurement": "growth inhibition", "setting": "at 11.0 µM", "value": 69, "unit": "%"}, {"measurement": "growth inhibition", "setting": "at 33.0 µM", "value": "98% (active)"}, {"measurement": "growth inhibition", "setting": "at 100.0 µM", "value": "98% (active)"}]}
{"compound": "CC(=O)Nc1ccc2c(c1)Cc1cc(N=C3C=CC(=O)O3)ccc1-2", "values": [{"measurement": "growth inhibition", "setting": "at 1.2 µM", "value": 14, "unit": "%"}, {"measurement": "growth inhibition", "setting": "at 3.7 µM", "value": 34, "unit": "%"}, {"measurement": "growth inhibition", "setting": "at 11.0 µM", "value": "92% (active)"}, {"measurement": "growth inhibition", "setting": "at 33.0 µM", "value": "99% (active)"}, {"measurement": "growth inhibition", "setting": "at 100.0 µM", "value": "99% (active)"}]}
{"compound": "COc1ccc([N+](=O)[O-])c2c(NCCCN(C)C)c3ccccc3nc12", "values": [{"measurement": "growth inhibition", "setting": "at 1.2 µM", "value": 12, "unit": "%"}, {"measurement": "growth inhibition", "setting": "at 3.7 µM", "value": 31, "unit": "%"}, {"measurement": "growth inhibition", "setting": "at 11.0 µM", "value": 56, "unit": "%"}, {"measurement": "growth inhibition", "setting": "at 33.0 µM", "value": "83% (active)"}, {"measurement": "growth inhibition", "setting": "at 100.0 µM", "value": "90% (active)"}]}
{"compound": "CCO/C(C)=C(/C#N)C(N)=S", "values": [{"measurement": "growth inhibition", "setting": "at 1.2 µM", "value": -1, "unit": "%"}, {"measurement": "growth inhibition", "setting": "at 3.7 µM", "value": 3, "unit": "%"}, {"measurement": "growth inhibition", "setting": "at 11.0 µM", "value": 1, "unit": "%"}, {"measurement": "growth inhibition", "setting": "at 33.0 µM", "value": 3, "unit": "%"}, {"measurement": "growth inhibition", "setting": "at 100.0 µM", "value": 6, "unit": "%"}]}
{"compound": "O=c1nc2n(Cc3ccccc3)c3ccccc3nc-2c(=O)[nH]1", "values": [{"measurement": "growth inhibition", "setting": "at 1.2 µM", "value": -2, "unit": "%"}, {"measurement": "growth inhibition", "setting": "at 3.7 µM", "value": 11, "unit": "%"}, {"measurement": "growth inhibition", "setting": "at 11.0 µM", "value": "74% (active)"}, {"measurement": "growth inhibition", "setting": "at 33.0 µM", "value": "94% (active)"}, {"measurement": "growth inhibition", "setting": "at 100.0 µM", "value": "97% (active)"}]}
